Shown are actives, neighbours in structure and some others; about 3.5% of the full set was active somewhere.
HSP90 refold inh = HSP90 refolding inhibition in rabbit reticulocyte lysate | actives 0.91% (n = 290,000) | AID 1789 | inhibition, % at 5.6 µM | luciferase refolding luminescence, 3 h;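 active = inhibition above the screen-wide mean plus 3 SD, computed separately per campaign, cut at about 16% in these data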;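 also: inhibitors lower the luminescence because luciferase stays unfolded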
PPC-1+TRAIL kill = compounds killing PPC-1 cancer cells with TRAIL present (potentiator screen, no TRAIL-free arm); PPC-1 cells + TRAIL, ATPLite viability luminescence; cell killing (% activity), % at 4 µM or 5 µM; actives 0.41% (n = 220,000);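 active = cell killing above 50% in the first pass at 4 µM, then a duplicate retest at 5 µM averaging 50% or more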
TWEAK Fn14 block = blocks TWEAK-Fn14 interaction in a reporter cell assay. TWEAK-stimulated Fn14 reporter cells, luciferase luminescence, 8 h. inhibition, % at 10 µM. actives 2% (n = 360,000); in the data active = inhibition above about 50%
Platelet DG rel = modulates dense granule release in human platelets; human platelet-rich plasma, SFLLRN dense granule ATP release, luminescence; inhibition, %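 (compounds screened at 7.5 µM in platelet-rich plasma)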; actives 0.22% (n = 300,000); AID 1663;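 active = mean replicate score, as percent of positive control, at or above 50; inconclusive = mean below 50 but at least one replicate at or above 50; inactive = mean and every replicate below 50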
TROY NFkB inh = inhibitors of TROY-dependent NF-kB signaling. Q293 LMP1-TROYcd NF-kB luciferase reporter, 4 h. inhibition, % at 10 µM. actives 0.98% (n = 360,000). AID 1347056;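 active = compounds whose plate-normalised and pattern-corrected inhibition of the luciferase reporter signal at the single screening dose is 50% or more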
C8 TRAIL sens = sensitizes caspase-8 expressing cells to TRAIL | NB7+C8 cells + TRAIL, ATPlite viability luminescence | inhibition (viability loss, TRAIL sensitization), % at 10 µM | actives 1% (n = 360,000) | AID 624354;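 active = compounds causing at least 50% loss of cell viability in the single-dose screen, relative to plate controls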
Numbers stand for hits.

What do the screens show for `CCC(=O)c1ccc(OCC(=O)OC(C)C(=O)Nc2c(C)n(C)n(-c3ccccc3)c2=O)cc1` (stereo not given)?
TWEAK Fn14 block: inactive; TROY NFkB inh: inactive; C8 TRAIL sens: inactive

Results for O=C(Nc1nccs1)C(c1ccccc1)N1CCCC1 (stereo not given) ?
HSP90 refold inh: inactive; PPC-1+TRAIL kill: inactive; TWEAK Fn14 block: 86; Platelet DG rel: inactive; TROY NFkB inh: inactive; C8 TRAIL sens: inactive

How did FC(F)(F)c1ccc(/C=N/NC(=S)NC2CCCCC2)cc1 do in these assays?
HSP90 refold inh: inactive; PPC-1+TRAIL kill: inactive; TWEAK Fn14 block: inactive; Platelet DG rel: inactive; TROY NFkB inh: inactive; C8 TRAIL sens: inactive

What do the screens show for `Cc1ccc2nsnc2c1NC(=O)c1sc2ccccc2c1Cl`?
HSP90 refold inh: inactive; PPC-1+TRAIL kill: inactive; TWEAK Fn14 block: 90; Platelet DG rel: inactive; TROY NFkB inh: 86; C8 TRAIL sens: inactive

How did O=C(Nc1ccccc1)c1ccc(-c2ccccc2)s1 do in these assays?
HSP90 refold inh: inactive; PPC-1+TRAIL kill: inactive; TWEAK Fn14 block: inactive; Platelet DG rel: inactive; TROY NFkB inh: inactive; C8 TRAIL sens: inactive

Results for CC[C@]12c3[nH]c4cc(CCC(=O)N(C)C)ccc4c3CCN1C(=O)[C@@H](CC(=O)NCCCOC)C[C@@H]2C(=O)N1CCN(C(=O)c2ccco2)CC1 ?
TWEAK Fn14 block: inactive; TROY NFkB inh: inactive; C8 TRAIL sens: inactive

What do the screens show for `O=C(Nc1nc2ccsc2c(=O)s1)c1ccc(F)cc1Cl`?
HSP90 refold inh: inactive; PPC-1+TRAIL kill: inactive; TWEAK Fn14 block: inactive; Platelet DG rel: inactive; TROY NFkB inh: inactive; C8 TRAIL sens: inactive

How did C/C(N)=C(/C#N)C(=O)CSc1nnc(-c2ccc3c(c2)OCO3)o1 do in these assays?
HSP90 refold inh: inactive; PPC-1+TRAIL kill: inactive; TWEAK Fn14 block: 83; Platelet DG rel: inactive; TROY NFkB inh: inactive; C8 TRAIL sens: inactive

What do the screens show for `O=C(CCl)Nc1ncc(S(=O)(=O)c2ccc([N+](=O)[O-])cc2)s1`?
TWEAK Fn14 block: inactive; TROY NFkB inh: inactive; C8 TRAIL sens: 51

Results for COc1ccc(-c2cc(=O)c3ccccc3n2C)cc1 ?
HSP90 refold inh: inactive; PPC-1+TRAIL kill: inactive; TWEAK Fn14 block: inactive; Platelet DG rel: inactive; TROY NFkB inh: inactive; C8 TRAIL sens: inactive

What do the screens show for `NS(=O)(=O)c1ccc(Sc2nc3ccccc3s2)c([N+](=O)[O-])c1`?
HSP90 refold inh: inactive; PPC-1+TRAIL kill: inactive; TWEAK Fn14 block: 84; Platelet DG rel: inactive; TROY NFkB inh: inactive; C8 TRAIL sens: inactive

How did O=C(NCCS(=O)(=O)NCCc1ccccc1)c1ccc2c(c1)OCO2 do in these assays?
TWEAK Fn14 block: inactive; Platelet DG rel: inactive; TROY NFkB inh: inactive; C8 TRAIL sens: inactive

Results for CCN(C(=O)c1cnc(N2CCN(c3ncccn3)CC2)c2ccccc12)c1cccc(Cl)c1 ?
HSP90 refold inh: inactive; PPC-1+TRAIL kill: inactive; TWEAK Fn14 block: 66; Platelet DG rel: inactive; TROY NFkB inh: inactive; C8 TRAIL sens: inactive

How did CSCCC(NC(=O)c1ccccc1Br)C(=O)N1CCCCCCC1 (stereo not given) do in these assays?
TWEAK Fn14 block: inactive; Platelet DG rel: inactive; TROY NFkB inh: inactive; C8 TRAIL sens: inactive

How did Cc1ccc2c(c1)C1(OCCCO1)C(=O)N2CC(=O)NN do in these assays?
TWEAK Fn14 block: 94; Platelet DG rel: inactive; TROY NFkB inh: inactive; C8 TRAIL sens: inactive

What do the screens show for `CCCn1c(C)cc(C(=O)CN2C(=O)c3ccccc3C2=O)c1C`?
TWEAK Fn14 block: inactive; Platelet DG rel: inactive; TROY NFkB inh: inactive; C8 TRAIL sens: inactive

Results for Cn1nc(C(=O)Nc2ccc(S(=O)(=O)N3CCCCC3)cc2)ccc1=O ?
HSP90 refold inh: inactive; PPC-1+TRAIL kill: inactive; TWEAK Fn14 block: 104; Platelet DG rel: inactive; TROY NFkB inh: inactive; C8 TRAIL sens: inactive

What do the screens show for `CC1CN(C(c2cccs2)c2sc3ncnn3c2O)CC(C)O1` (stereo not given)?
HSP90 refold inh: inactive; PPC-1+TRAIL kill: inactive; TWEAK Fn14 block: inactive; Platelet DG rel: inactive; TROY NFkB inh: inactive; C8 TRAIL sens: inactive

Results for Cc1noc(-c2ccc(Cl)cc2)c1C(=O)O/N=C(\N)c1ccc(C(C)(C)C)cc1 ?
HSP90 refold inh: inactive; PPC-1+TRAIL kill: inactive; TWEAK Fn14 block: inactive; Platelet DG rel: inactive; TROY NFkB inh: inactive; C8 TRAIL sens: 94

Screening data: PubChem BioAssay, several laboratories
